# PubChem BioAssay (NCATS)
# Activity calls are given as the source filed them. Entries that show only a call come without a potency. Calls come from the whole dose curve; as a rule, active = well fitted inhibition curve with a large enough effect; inconclusive = small, poorly fitted or top-dose-only effect; inactive = flat fitted curve, though single readings scatter.
# Biological target: ATP-dependent DNA helicase Q1 (Homo sapiens) (UniProt P46063)
# Assay: qHTS Validation Assay for Inhibitors of RecQ-Like Dna Helicase 1 (RECQ1) (AID 2353)
# Details: recombinant RECQ1 helicase DNA unwinding assay; series mostly up to 25.6 µM
# Description: Survival of cells and the faithful propagation of the genome depend on elaborate mechanisms of detecting and repairing DNA damage. Treatment of advanced cancer relies on radiation therapy or chemotherapy, which kill cancer cells by causing extensive DNA damage. It is often found, that cancer cells develop resistance to therapy through enhanced activity of DNA repair functions; this has led to an increased interest in developing drugs that interfere with DNA repair, which could sensitize cancer cells to conventional therapy.
# This validation qHTS assay pertains to human RECQ1, which is important in resolving abnormal DNA structures formed during replication or homologous recombination. Shutting down the expression of RECQ1 leads to chromosomal instability and higher radiation sensitivity in cultured cells.
# The validation assay was a fluorescence quenching based kinetic qHTS for RECQ1 Helicase DNA unwinding. The activity was measured as ATP-dependent separation of a 20-bp DNA duplex extended by 30-nt single-stranded tails (forked duplex). The forked DNA substrate was tagged with rhodamine fluorophore (carboxytetramethyl rhodamine, TAMRA) and BHQ-2 (Black Hole Quencher 2) dark quencher. Strand separation results in an increase in the fluorescence of TAMRA (excitation 525 nm, emission 598 nm). This substrate construct operates in a red-shifted region where very few compound library members have been noted to fluoresce (PubChem AIDs 593 and 594). An additional feature of the assay is the inclusion of 2.5 ug/ml poly (dIdC), to reduce interference by compounds such as DNA intercalators, a major source of false inhibitors.
# Opher Gileadi, Structural Genomics Consortium, University of Oxford
# Screening Center PI: Austin, C.P.
# Screening Center: NIH Chemical Genomics Center [NCGC]
# Three uL of reaction buffer (25 mM Tris-HCl (pH 8.0), 5 mM NaCl, 2 mM MgCl2, 1mM DTT, 0.01% Tween- 20, and 2.5 ug/ml poly(dI-dC), including enzyme (50 nM RECQ1T1), were dispensed into a 1536-well Greiner black assay plate via solenoid-valve based nanoliter dispensers. Compounds (23 nl each in columns 5-48) and control (23 nl each in column 2 as dose-response) were transferred via a Kalypsys pintool equipped with a 1536-pin array. The plates were incubated for 15 min at room temperature, and then 1 ul of substrates (200 nM DNA and 2 mM ATP, final concentrations) was added to start the reaction. The plate was transferred into a ViewLux high-throughput CCD imager where the reaction progress was measured in a discontinuous kinetic mode (two reads spaced 2 hours apart, with intermediate room temperature incubation of the covered assay plate) by using standard red-fluorescence optics (excitation filter 525 nm, emission filter 598 nm). Enzyme-free and vehicle (DMSO) controls were included for signal normalization.
# Chain of ATP-dependent DNA helicase Q1 (Homo sapiens) (P46063 whole entry, looked up): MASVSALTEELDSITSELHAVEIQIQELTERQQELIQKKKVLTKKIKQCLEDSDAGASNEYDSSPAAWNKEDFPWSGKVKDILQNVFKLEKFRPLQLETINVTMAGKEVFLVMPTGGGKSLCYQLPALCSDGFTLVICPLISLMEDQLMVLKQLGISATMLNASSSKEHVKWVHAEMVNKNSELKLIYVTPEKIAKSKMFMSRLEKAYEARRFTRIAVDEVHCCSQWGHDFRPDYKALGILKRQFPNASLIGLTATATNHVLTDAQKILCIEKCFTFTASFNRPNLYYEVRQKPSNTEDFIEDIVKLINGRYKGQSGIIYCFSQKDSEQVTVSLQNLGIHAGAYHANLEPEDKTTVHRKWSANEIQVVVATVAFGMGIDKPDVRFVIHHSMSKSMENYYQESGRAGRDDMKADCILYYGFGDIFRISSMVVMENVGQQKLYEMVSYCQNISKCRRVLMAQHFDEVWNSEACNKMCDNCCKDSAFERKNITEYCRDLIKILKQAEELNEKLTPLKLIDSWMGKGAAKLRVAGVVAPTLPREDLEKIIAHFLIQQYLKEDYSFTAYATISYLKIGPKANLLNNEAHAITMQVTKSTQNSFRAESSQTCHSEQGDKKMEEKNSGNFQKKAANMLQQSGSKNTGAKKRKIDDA
row,Compound,Potency
1,C[C@H](CS)C(=O)N1CCC[C@H]1C(=O)O,inactive
2,CN/C(=C\[N+](=O)[O-])NCCSCc1ccc(CN(C)C)o1,inactive
3,Cc1nc2sccn2c(=O)c1CCN1CCC(=C(c2ccc(F)cc2)c2ccc(F)cc2)CC1,inactive
4,CCCCNc1c(C(=O)OCC)c(C)nc2c1cnn2CC,inactive
5,CCN(Cc1ccncc1)C(=O)C(CO)c1ccccc1 (stereo not given),inactive
6,C[n+]1cc2c3c(ccc2c2ccc4cc5c(cc4c21)OCO5)OCO3,inactive
7,CCCN1C[C@H](CSC)C[C@@H]2c3cccc4[nH]cc(c34)C[C@H]21,inactive
8,CN(C)CC/C=C1\c2ccccc2COc2ccccc21,inactive
9,COCC(=O)O[C@]1(CCN(C)CCCc2nc3ccccc3[nH]2)CCc2cc(F)ccc2[C@@H]1C(C)C,inactive
10,COc1ccc([C@@H]2Sc3ccccc3N(CCN(C)C)C(=O)[C@@H]2OC(C)=O)cc1,inactive
11,CC(=O)OC(C)C[N+](C)(C)C (stereo not given),inactive
12,NC(N)=N/N=C/c1c(Cl)cccc1Cl,inactive
13,COc1cc(Cc2cnc(N)nc2N)cc(OC)c1OC,inactive
14,CN1CCN(CC(=O)N2c3ccccc3C(=O)Nc3cccnc32)CC1,inactive
15,Cc1ccc(/C(=C\CN2CCCC2)c2ccccn2)cc1,inactive
16,CCCCNc1ccc(C(=O)OCCN(C)C)cc1,inactive
17,CCCN(CCC)CCc1cccc2c1CC(=O)N2,inactive
18,Cc1scc2c1N(C(=O)CN1CCN(C)CC1)c1ccccc1NC2=O,inactive
19,CCCNC(C)C(=O)Nc1ccccc1C (stereo not given),inactive
20,CN1CCN(C2=Nc3ccccc3Oc3ccc(Cl)cc32)CC1,inactive

row,Compound,Potency
1,CN(C)CCN(Cc1cccs1)c1ccccn1,inactive
2,c1cnc(N2CCN(Cc3ccc4c(c3)OCO4)CC2)nc1,inactive
3,Brc1c(NC2=NCCN2)ccc2nccnc12,inactive
4,CCc1cccc(N(C)C(N)=Nc2cccc3ccccc23)c1,inactive
5,Cc1nc2c([nH]1)c(=O)n(C)c(=O)n2Cc1ccco1,inactive
6,CCn1cc(C(=O)O)c(=O)c2cc3c(cc21)OCO3,inactive
7,CC(=O)OCC1=C(C(=O)O)N2C(=O)[C@@H](NC(=O)Cc3cccs3)[C@H]2SC1,inactive
8,CCn1ccnc1CC1COc2ccccc2O1 (stereo not given),inactive
9,Cc1ccc(Cl)c(Nc2ccccc2C(=O)O)c1Cl,inactive
10,Nc1nc(N)c2nc(-c3ccccc3)c(N)nc2n1,inactive
11,CCc1c(C)[nH]c2c1C(=O)C(CN1CCOCC1)CC2 (stereo not given),inactive
12,CO[C@@]1(NC(=O)CSCC#N)C(=O)N2C(C(=O)O)=C(CSc3nnnn3C)CS[C@@H]21,inactive
13,CCO/C([O-])=N/c1c[n+](N2CCOCC2)no1,inactive
14,COc1cc(C(=O)OCCCN2CCCN(CCCOC(=O)c3cc(OC)c(OC)c(OC)c3)CC2)cc(OC)c1OC,inactive
15,C[C@]12C=CC(=O)C=C1CC[C@H]1[C@@H]3C[C@@H](O)[C@](O)(C(=O)CO)[C@@]3(C)C[C@H](O)[C@@]12F,inactive
16,O=C(O)CN(CCN(CC(=O)O)CC(=O)O)CCN(CC(=O)O)CC(=O)O,inactive
17,OCCN1CCN(CCCN2c3ccccc3C=Cc3ccccc32)CC1,inactive
18,N[C@@H](COP(=O)(O)O)C(=O)O,inactive
19,Cc1ccc(=O)n(-c2ccccc2)c1,inactive
20,CN(C(=O)CCCOc1ccc2[nH]c(=O)ccc2c1)C1CCCCC1,inactive
